This is one part of a sample in which hits are shown more often than they occur.
YopH inh: inhibitors of Yersinia enterocolitica YopH tyrosine phosphatase | fluorescence Ex485/Em525 | inhibition, % (no concentration beside the values) | hit rate 0.16% among 140,000; in the data active = inhibition above about 50%
Mtb RmlCD inh: M. tuberculosis RmlC/RmlD inhibition. P9WH09+P9WH11. RmlC+RmlD coupled enzyme assay, percent inhibition; primary screen in compound mixtures. inhibition, % at 3.6 µM. hit rate 0.03% among 160,000. AID 1533; in the data active = inhibition mostly above about 34%, no sharp cut-off
The depositor's hits bear a star; . = no result shown.

SMILES	YopH inh	Mtb RmlCD inh
C=C(C)C1CC=C(C)/C(=N\NC(=O)CCc2ccccc2)C1 (stereo not drawn)	-27.6	4.3
CCC(C)NC(=O)CN(c1cc(Cl)cc(Cl)c1)S(C)(=O)=O (stereo not drawn)	.	-4.4
Cc1noc(NS(=O)(=O)c2ccc(NC(=O)CCCOc3ccc(Cl)cc3Cl)cc2)c1C	92.2*	.
CC(C)CC(C(=O)Oc1ccc2c3c(c(=O)oc2c1)CCC3)N1C(=O)c2ccccc2C1=O (stereo not drawn)	-7.7	54.5*
CCC(C)C(NS(=O)(=O)c1ccc(C)cc1)C(=O)Oc1ccc2c3c(c(=O)oc2c1)CCC3 (stereo not drawn)	-34.3	.
CCCCn1c(N)c(N(CC(C)C)C(=O)CCCSc2nncs2)c(=O)[nH]c1=O	.	1.0
O=C(c1ccco1)[C@@H]1[C@@H]2C(=O)N(c3ccc(F)cc3)C(=O)[C@@H]2C2c3ccccc3C=CN21 (stereo partly drawn)	73.7*	7.8
O=C(c1ccco1)[C@@H]1[C@@H]2C(=O)N(c3ccc(F)cc3)C(=O)[C@@H]2[C@H]2C=Cc3ccccc3N21	39.5	-5.6
CCN(CC)CCNC(=O)Cc1c(C(=O)O)n(C)c2ccccc12	-12.0	.
COc1ccc(CN2C(=O)c3ccccc3C(/C=N\OCc3ccc(F)cc3)C2=O)cc1 (stereo not drawn)	59.2*	5.3
CN1CCc2c(sc3c2C(=O)NC(c2ccco2)N3)C1 (stereo not drawn)	-31.1	.
COCCCNC(=O)CC(NS(=O)(=O)c1ccc(C)cc1)c1ccco1 (stereo not drawn)	-25.8	4.3
CC(=O)[C@@H]1[C@@H]2C(=O)N(c3ccc(F)c(Cl)c3)C(=O)[C@@H]2C2c3ccccc3C=CN21 (stereo partly drawn)	70.6*	.
Cc1cc(C)cc(N=Cc2ccc([N+](=O)[O-])s2)c1	86.3*	34.1
CC[C@@H](NS(=O)(=O)c1ccc(C)cc1)C(=O)Oc1ccc2c3c(c(=O)oc2c1)CCC3	1.7	45.5*
CCCNc1nc2c(c(=O)[nH]c(=O)n2C)n1Cc1ccc(F)cc1	60.1*	.
CC1=NN(S(=O)(=O)c2ccc(Cl)cc2Cl)C(=O)c2ccccc2O1	.	3.0
N#CC(C#N)=C1NC2(CCCCC2)Cc2ccccc21	.	-1.2
O=c1[nH]c(=S)[nH]c(O)c1N=Nc1ccc(-c2ccccc2)cc1[N+](=O)[O-]	.	3.2

High-throughput results: PubChem BioAssay, several laboratories
